L3MBTL1 inh = L3MBTL1 (human) inhibition | AID 485360 | Q9Y468 | hit rate 0.66% among 230,000 | Potency, µM (titrated, usually from 57.1 µM), without a hit: at the highest dose activity, negative = inhibition, usual class: inhibitors | AlphaScreen L3MBTL1–H3K9me1 peptide binding; note: potency is the fitted concentration of half-maximal effect; % is set by controls: 0 for no effect and ±100 for the full control effect; nearly all actives have a fitted effect of over 60% in size
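Displacement of a biotinylated histone H3(1-15) peptide monomethylated at Lys9 (75 nM) from L3MBTL1 (50 nM) was measured by AlphaScreen after a 30 min room-temperature compound incubation; cefsulodin titration served as intraplate control.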
MBNL1-CUG inh = inhibitors of human MBNL1 binding to CUG repeat RNA; AID 2675; TR-FRET MBNL1-His/biotin-(CUG)12 binding, 665/545 ratio; hit rate 0.036% among 280,000; Potency, µM (top dose mostly 57.5 µM), without a hit: at the top dose activity change, negative = inhibition, hits mostly inhibitors; Q9NR56; active = well fitted inhibition curve with a large enough effect in the signal ratio, with a control signal flat, not every such curve was filed as active; inconclusive = small, poorly fitted or top-dose-only effect, or effect the other way, or a change in a side signal; inactive = no such curve, though single readings can be large or run the other way; the % refers to the signal ratio; note: potency is the fitted concentration of half-maximal effect; % is set by controls: 0 for no effect and ±100 for the full control effect
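MBNL1-His + Biotin-(CUG)12, cpd titration 92 nM–58 uM; Tb anti-His Ab 0.055 ng/ul, SA-XL665 5 nM (final); 60 min RT; ratiometric 665/545 nm, Ex 340 nm; normalized to buffer and full-complex controls.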
CtBP-E1A blk = blocks the CtBP interaction with E1A | activity change, % (concentration not given with the values) | hit rate 0.49% among 340,000 | AlphaScreen GST-E1A/His-CtBP binding, 1536-well; active compounds read low | AID 651724; in the data active = activity change below about -65%; inconclusive = mostly about -30% to -63%; note: % is set by controls: 0 for no effect and ±100 for the full control effect
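Steps: dispense buffer (Tris pH 8.0, NaCl 300 mM, TCEP 1 mM, BSA, Tween 20); add 5X protein mix (GST-E1A, His-CtBP, 125 nM each); pin 23 nL compound; 2 h at 37 °C, dark; add 5X beads (50 ug/mL); 1 h; read.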
CBFb RUNX1 block = CBF-beta/RUNX1 interaction disruption; AlphaScreen CBFb-His/RUNX1-biotin binding, biochemical; 230,000 tested, under 10 active; Q01196+Q13951; Potency, µM (top dose mostly 59.8 µM), for inactives: at the top dose activity, negative = inhibition, usual class: inhibitors; AID 1477; note: % of control where 0% means no effect
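Bead-based AlphaScreen assay; binding partners His-tagged CBF-beta and biotinylated RUNX1 at 30 nM each. Compound exposure 15 min after a 20-min protein preincubation; bead step 90 min; all steps at room temperature.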
Six1-Eya2 inh = inhibitors of human Six1/Eya2 interaction; Q15475+O00167; AlphaScreen GST-Six1/His-Eya2 binding, biochemical; active compounds read low; activity change, % (no concentration beside the values); hit rate 0.56% among 360,000; in the data active = activity change below about -65%; inconclusive = mostly about -30% to -63%; note: % is set by controls: 0 for no effect and ±100 for the full control effect
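AlphaScreen with GST-Six1 and His-Eya2 (5X mix: 250 nM and 500 nM), glutathione donor and nickel acceptor beads; buffer 50 mM Tris pH 8.0, 300 mM NaCl, 1 mM TCEP; 1 h at 37 C in the dark.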
Eya2 inh = blocks the phosphatase activity of human Eya2; recombinant Eya2, OMFP fluorescence dephosphorylation (OMFP is methylfluorescein phosphate); Potency, µM (top dose mostly 76.9 µM), without a hit: at the top dose activity, negative = inhibition, hits mostly inhibitors; hit rate 0.006% among 330,000; AID 488837; note: potency is the fitted concentration of half-maximal effect; % is set by controls: 0 for no effect and ±100 for the full control effect
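Eya2 protein (added as 0.2 uM solution) was preincubated with compound for 10 min at ambient temperature in 50 mM HEPES pH 7.5, 50 mM NaCl, 5 uM MgCl2, 0.05% BSA, 1 mM DTT. OMFP (added at 50 uM) then reacted 10 min; fluorescence read at 485/525 nm.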
An asterisk follows results filed as active; ? = inconclusive; · = not tested or not shown; ! = not confirmed by another sample. The list is not random: actives were taken first. Their share in the collection is about 0.89%. Unless noted, calls come from the whole dose curve; as a rule, active = well fitted curve in the direction sought with a large enough effect; inconclusive = small, poorly fitted or top-dose-only effect, or another doubt; inactive = no such curve, though single readings can be large; an effect the other way counts as inactive or inconclusive.

SMILES	L3MBTL1 inh	MBNL1-CUG inh	CtBP-E1A blk	CBFb RUNX1 block	Six1-Eya2 inh	Eya2 inh
NC(Cc1ccc(F)cc1)c1csc(Nc2ccc(C(F)(F)F)cn2)n1 (stereo not drawn)	·	·	-6	·	-5	·
Cc1nnc(N/N=C/c2ccccc2O)n1N	·	4%	-87*	-26%	-78*	-6%
Cc1[nH]n(-c2ccccc2)c(=O)c1N=Nc1ccc2c(c1)OCCO2	?	1%	-20	-1%	-26	-7%
Cc1nc2ccc(NC(=O)N3CCCCC3)cc2nc1C	8%	29%	2	-6%	-1	-5%
COc1cc(NS(=O)(=O)c2ccc(C)cc2)c2ncccc2c1	9%	-9%	-79*	?	-72*	-14%
CN(CC(=O)Nc1cccc(F)c1)CC(=O)N(C)CC(=O)Nc1ccccc1Br	-3%	·	0	·	-2	18%
COc1cc(/C=C2/SC(=Nc3ccc(O)cc3)NC2=O)cc(OC)c1O	?	11%	0	-19%	-71*	-6%
C/C(=N\Nc1nccnc1Cl)c1ccc(O)cc1	0%	16%	-11	·	-16	12%
CC1=NN(c2ccccc2)C(=O)/C1=C\C=C\c1ccccc1	-8%	·	5	-10%	-2	-22%
COC(=O)c1ccc(OC(=O)/C=C/c2ccco2)cc1	·	?	-93*	·	-85*	3%
COC(=O)c1ccccc1NC1=C/C(=N\S(=O)(=O)c2cccs2)c2ccccc2C1=O	·	?	?	?	-84*!	-5%
CCc1ccc2[nH]c3nc(N/N=C/c4ccc(O)cc4O)nnc3c2c1	-4%	9%	-81*	·	?	-3%
CCOc1ccc(NC(=S)N=Nc2c(O)[nH]c3ccccc23)cc1	-27%	22%	?	-28%	?	9%
CCOc1ccc(C(=O)N/N=C(\c2ccccc2)c2ccccn2)cc1	-12%	19%	-67*	?	?	10%
CC1=NN(c2ccc(Cl)c(C(=O)O)c2)C(=O)C1	?	?	12	5%	-9	-18%
COc1ccc(C(=O)Nn2c(SCC(=O)N3CCC(C)CC3)nc3ccccc3c2=O)cc1	-1%	6%	-71*	-2%	?	6%
CCOc1cc(NC(=O)c2cccs2)c(OCC)cc1NC(=O)CCC(=O)NCc1ccccn1	·	1%	3	10%	8	-15%
COc1cccc(CNc2cccc(C(F)(F)F)c2)c1O	·	-2%	4	4%	1	11%
COc1ccc(OC)c(NC2=NC3(CCCCC3)N=C(N)N2)c1	·	8%	-73*	-4%	-84*	-13%
Cc1ccn2c(Nc3ccc4c(c3)OCO4)c(-c3ccccn3)nc2c1	8.9µM*	?	-81*	0%	-88*	2%
c1ccc(CNc2nc(-c3ccccn3)nc3ccccc23)cc1	·	-10%	-77*	·	?	-1%
O=C(c1cc(Br)c(Br)s1)N1CCOCC1	13%	·	10	·	10	3%
Cc1ccc(C(=O)N/C(=C\c2cccs2)C(=O)NCC2CCCO2)cc1C (stereo not drawn)	3%	·	-4	1%	1	8%
COc1cc(NC(=O)C2CCCN(S(=O)(=O)c3ccc4c(c3)CCCN4C(C)=O)C2)cc(OC)c1 (stereo not drawn)	·	4%	-65*	·	?	-1%
CCOC(=O)C1CCCN(C(=O)c2cc(-c3ccco3)nc3ccccc23)C1 (stereo not drawn)	3.5µM*	·	-2	·	?	-6%
O=C1C2C(C(=O)N1/N=C/c1cc([N+](=O)[O-])ccc1O)C1C=CC2C12CC2 (stereo not drawn)	-6%	?	7	4%	4	12%
CC(=O)c1ccc(NC(=O)CCNC(=O)c2ccccc2Cl)cc1	·	-5%	5	·	-5	-1%
O=C(COC(=O)c1ccc(O)cc1)NCCC1=CCCCC1	2%	-5%	·	6%	5	-15%
CC(C)S(=O)(=O)C1=NSC2=NC(=O)/C(=C\c3ccc(-c4ccccc4)o3)C(=N)N21	9%	2%	-11	-3%	6	30%
O=C(O)CN1C(=O)/C(=C\c2ccc(OC(=O)c3ccco3)cc2)SC1=S	·	?	-9	·	?	1%
